From PubChem BioAssay (EPA / NIEHS)
Active and inactive are the calls of the source. How the source made its calls: active means hit-call score of the fitted dose curve at least 0.9, where 1 is the maximum; inactive means score below 0.9.

Columns and labels:
[1] = ATG_E_Box_CIS: Attagene CIS-FACTORIAL HepG2 Assay for human Enhancer Box (E-box) (AID 2282936); conditions: HepG2 E-box cis-reporter transcription, actives raise or lower the signal
Procedure, shortened: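 In this cell-based setup, HepG2 cells bearing transfected promoter-driven reporter units were exposed to chemicals for 24 h; reporter transcripts were amplified, 6-FAM-labelled, cut with HpaI and sized by capillary electrophoresis.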

[2] = ATG_M_61_CIS: Attagene CIS-FACTORIAL HepG2 Assay for M61 Transcription Factor (Internal Marker) (AID 2282937); conditions: HepG2 Attagene CIS-FACTORIAL M61 internal marker reporter; actives raise or lower the signal
Procedure, shortened: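 Human liver HepG2, transient MRTU transfection (cis promoter elements), 24 h compound. Total RNA → oligo(dT) RT → PCR → FAM label → HpaI → CE. Internal background marker; bidirectional fitting, DMSO = baseline.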

[3] = ATG_EGR_CIS: Attagene CIS-FACTORIAL HepG2 Assay for human Early Growth Response 1 (EGR1) (AID 2282938); conditions: HepG2 Attagene CIS-FACTORIAL EGR reporter mRNA; actives raise or lower the signal
Procedure, shortened: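 Transient transfection of human HepG2 with multiple cis-regulated reporter units, chemical exposure 24 h, total RNA isolated. Reverse transcription, PCR, fluorescent labelling and capillary electrophoresis quantify reporter transcripts; activity fitted bidirectionally against DMSO.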

[4] = ATG_M_19_CIS: Attagene CIS-FACTORIAL HepG2 Assay for M19 Transcription Factor (Internal Marker) (AID 2282939); conditions: HepG2 Attagene CIS-FACTORIAL M19 internal marker reporter; actives raise or lower the signal
Procedure, shortened: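 Chemical-treated HepG2 (24 h) with MRTU constructs; reporter transcripts detected by fluorescent RT-PCR fragment analysis on capillary electrophoresis. Internal background marker, DMSO as baseline.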

[5] = ATG_Ets_CIS: Attagene CIS-FACTORIAL HepG2 Assay for human Erythroblast Transformation Specific (ETS) (AID 2282941); conditions: HepG2 ETS cis-reporter transcription, actives raise or lower the signal
Procedure, shortened: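 Cis-regulated reporter mRNA induction in HepG2 (transient transfection), 24 h exposure, RT-PCR plus capillary electrophoresis detection; DMSO serves as negative control and baseline.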

[6] = molecular target: Hepatocyte nuclear factor 3-beta (Homo sapiens) (UniProt Q9Y261); experiment: ATG_FoxA2_CIS: Attagene CIS-FACTORIAL HepG2 Assay for human Forkhead box A2 (FOXA2) (AID 2282942); conditions: HepG2 cis-reporter transcription factor activity, 24 h; actives raise or lower the signal
Procedure, shortened: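 Transient MRTU transfection of HepG2 liver cells; 24 h treatment; total RNA → oligo(dT) RT → PCR → FAM primer extension → HpaI cut → CE. Bidirectional fit vs DMSO.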

[7] = ATG_FoxO_CIS: Attagene CIS-FACTORIAL HepG2 Assay for human Forkhead box O (FoxO) (AID 2282943); conditions: HepG2 Attagene cis-reporter, FoxO element, mRNA; actives raise or lower the signal
Procedure, shortened: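 HepG2 cells transiently transfected with cis-element-driven reporter units report endogenous FoxO activity. After 24 h chemical exposure, reporter mRNA quantified by RT-PCR, fluorescent labeling, HpaI digestion and capillary electrophoresis; bidirectional fit versus DMSO.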

[8] = ATG_GATA_CIS: Attagene CIS-FACTORIAL HepG2 Assay for human GATA Binding Protein (AID 2282944); conditions: HepG2 GATA cis-element reporter, Attagene multiplex mRNA; actives raise or lower the signal
Procedure, shortened: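 Transfected cis-reporter HepG2 cells were treated with chemicals for 24 hours. Total RNA was then converted to cDNA, amplified with reporter-specific primers and analysed by fluorescent capillary electrophoresis, using DMSO-treated wells as baseline.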

[9] = ATG_GLI_CIS: Attagene CIS-FACTORIAL HepG2 Assay for human Zinc Finger Protein GLI1 (AID 2282945); conditions: HepG2, Attagene cis-factorial reporter mRNA, GLI element; actives raise or lower the signal
Procedure, shortened: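 Transiently transfected HepG2 cells report endogenous transcription factor activity via cis-element-driven reporter units. After 24 h compound exposure, reporter mRNA was measured by RT-PCR with capillary electrophoresis; bidirectional fitting against DMSO baseline.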

[10] = molecular target: Bile acid receptor (Homo sapiens) (UniProt Q96RI1); experiment: ATG_IR1_CIS: Attagene CIS-FACTORIAL HepG2 Assay for human Nuclear Receptor Subfamily 1 Group H Member 4 (NR1H4), IR1 submotif (AID 2282946); conditions: IR1 reporter transcription, actives raise or lower the signal
Procedure, shortened: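 Fluorescence of capillary-separated, HpaI-digested RT-PCR reporter products gave IR1-element mRNA induction in HepG2 cells 24 h after dosing. Endogenous transcription factors drove the cis-regulated reporters; activity was fitted bidirectionally against DMSO.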

[11] = ATG_GRE_CIS: Attagene CIS-FACTORIAL HepG2 Assay for human Glucocorticoid Response Elements (GRE) (AID 2282947); conditions: HepG2 GRE cis-reporter, Attagene multiplex mRNA; actives raise or lower the signal
Procedure, shortened: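 Fluorescence intensity of reporter-specific cDNA fragments, separated by capillary electrophoresis, provides the signal. Constructs carry cis-regulating promoters in transiently transfected HepG2 liver cells; 24 h incubation; fitting is bidirectional against DMSO.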

[12] = ATG_ISRE_CIS: Attagene CIS-FACTORIAL HepG2 Assay for human Interferon Regulatory Factor 1 (IRF1) binding to an Interferon-Stimulated Response Element (ISRE) (AID 2282948); conditions: HepG2 ISRE cis-reporter (Attagene), mRNA transcription readout; actives raise or lower the signal
Procedure, shortened: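 Multiplexed mRNA reporter readout in human liver HepG2 cells: cis-element-driven reporters transfected, compound added for 24 h, transcripts amplified, fluorescently labelled and sized by capillary electrophoresis; curve fitting bidirectional against DMSO.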

[13] = ATG_M_32_CIS: Attagene CIS-FACTORIAL HepG2 Assay for M32 Transcription Factor (Internal Marker) (AID 2282949); conditions: HepG2 Attagene cis-factorial M32 reporter, mRNA; actives raise or lower the signal;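 further: background control marker of the multiplexed CIS panel rather than a real target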
Procedure, shortened: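 HepG2 transfectants (cis-regulated reporter transcription units) dosed 24 h. Reporter mRNA by RT-PCR plus CE, analysed as gain or loss relative to DMSO.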

[14] = ATG_M_06_CIS: Attagene CIS-FACTORIAL HepG2 Assay for M06 Transcription Factor (Internal Marker) (AID 2282950); conditions: HepG2 Attagene CIS-FACTORIAL M06 internal marker reporter; actives raise or lower the signal
Procedure, shortened: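 Cells (HepG2, transiently carrying cis-driven reporter units) receive chemical for 24 h before RNA isolation. Reporter cDNA is PCR-amplified, FAM-labelled by primer extension, HpaI-digested and sized on a capillary analyser.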

[15] = molecular target: Hypoxia-inducible factor 1-alpha (Homo sapiens) (UniProt Q16665); experiment: ATG_HIF1a_CIS: Attagene CIS-FACTORIAL HepG2 Assay for human Hypoxia Inducible Factor 1 (HIF1A) (AID 2282951); conditions: HepG2 Attagene cis-factorial HIF1a reporter transcription; actives raise or lower the signal
Procedure, shortened: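 Transient MRTU transfection of human HepG2 liver cells, 24 h compound treatment, then total RNA isolation, oligo(dT) reverse transcription, PCR amplification, fluorescent labelling and capillary electrophoresis of reporter fragments. Gain or loss relative to DMSO.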

[16] = molecular target: Heat shock factor protein 1 (Homo sapiens) (UniProt Q00613); experiment: ATG_HSE_CIS: Attagene CIS-FACTORIAL HepG2 Assay for human Heat Shock Transcription Factor 1 (HSE) (AID 2282953); conditions: HepG2 HSE cis-reporter, Attagene RNA transcription; actives raise or lower the signal
Procedure, shortened: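 Liver-derived HepG2 cells carry transiently introduced multiple reporter units governed by cis promoters. Reporter RNA measured 24 h post-dose through reverse transcription, PCR amplification, fluorescent labelling and capillary electrophoresis, normalised to DMSO.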

[17] = ATG_MRE_CIS: Attagene CIS-FACTORIAL HepG2 Assay for human Metal Responsive Element (MRE) (AID 2282954); conditions: HepG2 MRE cis-reporter transcription, Attagene multiplex; actives raise or lower the signal
Procedure, shortened: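 Measured here is mRNA induction from an MRE cis-element reporter in HepG2 after 24 h, quantified by fluorescence of labelled RT-PCR products on capillary electrophoresis; gain- and loss-of-signal fits use DMSO as baseline.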

[18] = molecular target: Hepatocyte nuclear factor 6 (Homo sapiens) (UniProt Q9UBC0); experiment: ATG_HNF6_CIS: Attagene CIS-FACTORIAL HepG2 Assay for human Hepatocyte Nuclear Factor 6 (HNF6) (AID 2282952); conditions: HepG2 Attagene cis-factorial HNF6 reporter transcription; actives raise or lower the signal
Procedure, shortened: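 Activity values derive from bidirectional fitting against DMSO of reporter mRNA levels, measured by capillary electrophoresis of labelled RT-PCR products from HepG2 cells exposed 24 h.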

[19] = ATG_PBREM_CIS: Attagene CIS-FACTORIAL HepG2 Assay for human Phenobarbital-responsive Enhancer Module (PBREM) (AID 2282955); conditions: HepG2 PBREM cis-reporter, Attagene multiplexed transcription; actives raise or lower the signal
Procedure, shortened: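 Endogenous transcription factors in human liver HepG2 cells drive a PBREM cis-element reporter, whose transcript level after 24 h treatment is quantified by RT-PCR with capillary electrophoresis; activity fitted in both directions against DMSO.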

Measured: AC50

Bile acid receptor (Homo sapiens), sequence (Q96RI1 whole entry, looked up): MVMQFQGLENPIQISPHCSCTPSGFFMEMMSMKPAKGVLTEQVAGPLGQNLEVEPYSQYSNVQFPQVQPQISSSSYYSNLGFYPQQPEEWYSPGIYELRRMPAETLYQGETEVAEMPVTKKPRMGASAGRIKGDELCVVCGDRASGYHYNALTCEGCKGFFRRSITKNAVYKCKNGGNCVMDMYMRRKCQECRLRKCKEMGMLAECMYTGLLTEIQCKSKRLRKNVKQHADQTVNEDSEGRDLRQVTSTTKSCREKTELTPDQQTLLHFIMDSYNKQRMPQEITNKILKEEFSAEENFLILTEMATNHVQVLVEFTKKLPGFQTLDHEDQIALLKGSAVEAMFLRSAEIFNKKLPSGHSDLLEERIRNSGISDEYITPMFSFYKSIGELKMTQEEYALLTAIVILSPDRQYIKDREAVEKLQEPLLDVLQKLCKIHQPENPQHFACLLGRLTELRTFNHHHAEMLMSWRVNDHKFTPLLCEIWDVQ
Heat shock factor protein 1 (Homo sapiens), sequence (Q00613 whole entry, looked up): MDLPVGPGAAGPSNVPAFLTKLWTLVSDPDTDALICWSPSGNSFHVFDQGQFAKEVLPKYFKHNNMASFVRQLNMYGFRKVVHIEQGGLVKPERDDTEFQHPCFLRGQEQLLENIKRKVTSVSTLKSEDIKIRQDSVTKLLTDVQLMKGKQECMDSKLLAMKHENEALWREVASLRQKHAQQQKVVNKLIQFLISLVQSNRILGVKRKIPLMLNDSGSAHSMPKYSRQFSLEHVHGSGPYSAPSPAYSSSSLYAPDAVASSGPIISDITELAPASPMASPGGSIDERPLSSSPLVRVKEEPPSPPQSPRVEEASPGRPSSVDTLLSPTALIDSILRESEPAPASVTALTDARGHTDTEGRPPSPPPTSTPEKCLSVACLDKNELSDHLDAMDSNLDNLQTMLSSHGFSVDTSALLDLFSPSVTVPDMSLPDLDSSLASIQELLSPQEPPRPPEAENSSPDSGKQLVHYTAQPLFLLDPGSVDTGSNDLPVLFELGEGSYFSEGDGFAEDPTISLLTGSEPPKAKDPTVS
Hypoxia-inducible factor 1-alpha (Homo sapiens), sequence (Q16665 whole entry, looked up, the tested form may be a part): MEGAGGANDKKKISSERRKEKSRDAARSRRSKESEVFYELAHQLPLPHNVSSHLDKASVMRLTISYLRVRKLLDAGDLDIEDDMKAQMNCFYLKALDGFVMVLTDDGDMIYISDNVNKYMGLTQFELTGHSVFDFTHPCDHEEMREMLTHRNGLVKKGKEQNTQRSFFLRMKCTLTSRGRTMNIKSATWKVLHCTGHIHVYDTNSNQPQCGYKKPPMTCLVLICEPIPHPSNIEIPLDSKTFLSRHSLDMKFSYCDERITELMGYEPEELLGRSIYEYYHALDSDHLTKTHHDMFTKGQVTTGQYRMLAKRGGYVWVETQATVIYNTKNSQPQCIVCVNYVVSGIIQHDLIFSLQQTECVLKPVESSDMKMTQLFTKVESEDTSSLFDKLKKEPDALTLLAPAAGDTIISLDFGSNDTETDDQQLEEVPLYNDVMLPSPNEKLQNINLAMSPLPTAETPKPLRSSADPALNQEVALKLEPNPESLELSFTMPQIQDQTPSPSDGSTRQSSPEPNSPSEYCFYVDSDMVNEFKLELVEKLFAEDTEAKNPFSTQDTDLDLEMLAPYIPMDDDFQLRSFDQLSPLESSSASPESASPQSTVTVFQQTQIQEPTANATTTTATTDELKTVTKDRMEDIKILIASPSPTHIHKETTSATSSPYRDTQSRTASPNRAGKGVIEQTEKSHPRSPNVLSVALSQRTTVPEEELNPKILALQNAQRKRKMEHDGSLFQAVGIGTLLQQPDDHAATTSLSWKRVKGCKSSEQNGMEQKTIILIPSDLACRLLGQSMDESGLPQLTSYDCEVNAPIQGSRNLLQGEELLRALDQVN
Hepatocyte nuclear factor 3-beta (Homo sapiens), sequence (Q9Y261 whole entry, looked up): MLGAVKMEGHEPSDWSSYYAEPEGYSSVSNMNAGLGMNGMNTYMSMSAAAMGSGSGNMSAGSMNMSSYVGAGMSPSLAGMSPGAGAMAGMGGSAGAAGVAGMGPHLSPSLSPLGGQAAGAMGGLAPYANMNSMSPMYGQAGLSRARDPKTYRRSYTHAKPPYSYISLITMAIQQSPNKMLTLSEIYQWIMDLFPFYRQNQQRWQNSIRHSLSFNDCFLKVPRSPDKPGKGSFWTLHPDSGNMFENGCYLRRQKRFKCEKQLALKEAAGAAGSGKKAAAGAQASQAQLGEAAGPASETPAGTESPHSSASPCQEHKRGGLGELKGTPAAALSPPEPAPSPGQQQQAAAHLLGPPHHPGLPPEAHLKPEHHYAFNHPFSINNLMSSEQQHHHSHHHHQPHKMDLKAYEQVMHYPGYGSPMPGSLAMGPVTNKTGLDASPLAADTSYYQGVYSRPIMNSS
Hepatocyte nuclear factor 6 (Homo sapiens), sequence (Q9UBC0 whole entry, looked up): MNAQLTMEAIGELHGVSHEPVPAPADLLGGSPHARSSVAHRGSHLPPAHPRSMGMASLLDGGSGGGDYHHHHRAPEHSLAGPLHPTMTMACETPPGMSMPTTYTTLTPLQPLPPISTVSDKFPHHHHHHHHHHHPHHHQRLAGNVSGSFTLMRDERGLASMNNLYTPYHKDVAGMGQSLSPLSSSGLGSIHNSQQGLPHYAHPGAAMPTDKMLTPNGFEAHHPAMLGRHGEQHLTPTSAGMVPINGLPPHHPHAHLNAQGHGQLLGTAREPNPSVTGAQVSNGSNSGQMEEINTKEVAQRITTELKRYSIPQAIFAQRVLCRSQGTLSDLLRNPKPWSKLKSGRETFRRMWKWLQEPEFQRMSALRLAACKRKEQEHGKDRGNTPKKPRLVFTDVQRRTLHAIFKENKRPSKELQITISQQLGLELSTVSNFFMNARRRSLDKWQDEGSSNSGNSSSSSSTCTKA

CCCCC(CC)C(=O)OC(C)C (stereo not drawn)
not listed: [18] | [19]
inactive: all other assays above

C=C1C[C@]23C[C@@]1(O)CC[C@H]2[C@@]12C=C[C@H](O)[C@@](C)(C(=O)O1)[C@H]2[C@@H]3C(=O)O
not listed: [16] | [19]
inactive: all other assays above

COc1ccc(CCN2CCC(Nc3nc4ccccc4n3Cc3ccc(F)cc3)CC2)cc1
not listed: [13] | [15]
inactive: all other assays above

COc1cc(C(C)C)ccc1C
not listed: [18]
inactive: all other assays above

CCOC(=O)CN
inactive: all assays above

O=C(Nc1ccc2c(c1)Cc1ccccc1-2)C(F)(F)F
active: [15] 22.6 µM
inactive: all other assays above

CCCCCCCCc1ccc(S(=O)(=O)O)cc1
active: [1] 159 µM | [2] 155 µM | [4] 157 µM | [5] 156 µM | [7] 159 µM | [8] 99.5 µM | [9] 168 µM | [10] 175 µM | [13] 99.5 µM | [14] 155 µM | [18] 167 µM | [19] 99.5 µM
inactive: [3] | [6] | [11] | [12] | [15] | [16] | [17]

CC1(C)O[C@@H]2C[C@H]3[C@@H]4CCC5=CC(=O)C=C[C@]5(C)[C@@]4(F)[C@@H](O)C[C@]3(C)[C@]2(C(=O)CO)O1
active: [11] 0.419 µM
not listed: [16] | [19]
inactive: all other assays above

CCCCCCCCN1CCCC1=O
active: [15] 147 µM
inactive: all other assays above

CCC1(c2ccccc2)C(=O)NCNC1=O
not listed: [15]
inactive: all other assays above

C=CC(C)C#N (stereo not drawn)
inactive: all assays above

COc1ccc(OC)c(N=Nc2c(O)ccc3ccccc23)c1
inactive: all assays above

Cc1cc(CCC(=O)OCCOCCOCCOC(=O)CCc2cc(C)c(O)c(C(C)(C)C)c2)cc(C(C)(C)C)c1O
active: [17] 26.6 µM | [19] 17.7 µM
not listed: [13] | [18]
inactive: all other assays above

CCCCCCC(O)CCCCCCCCCCC(=O)O (stereo not drawn)
not listed: [13]
inactive: all other assays above

COCCc1ccc(OCC(O)CNC(C)C)cc1 (stereo not drawn)
not listed: [15] | [16]
inactive: all other assays above

C=C(C)C(=O)OCC(CC)(COC(=O)C(=C)C)COC(=O)C(=C)C
not listed: [18]
inactive: all other assays above
